# Results: PubChem BioAssay (Tox21)
# Results filed as inconclusive are left out. Calls of active or inactive are those of the source. Unless noted, calls come from the whole dose curve; as a rule, active = well fitted curve in the direction sought with a large enough effect in the repeat runs; inconclusive = weak or mixed curves; inactive = no such curve, though single readings can be large; an effect the other way counts as inactive or inconclusive.
# Assay: qHTS assay for small molecules that induce genotoxicity in human embryonic kidney cells expressing luciferase-tagged ATAD5 - cell viability (AID 651634; calls by dose curve; note: nearly all actives have a fitted effect of over 25% in size; note: potency is the fitted concentration of half-maximal effect)
# Settings: HEK293T ATAD5-luc cells viability, CellTiter-Fluor, 15.5 h; series mostly up to 83.3 µM; activity, negative = cytotoxicity: at the top concentration
# Summary of the method: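 Cytotoxicity counter-readout: after 15.5 hr compound treatment at 37C, live-cell protease activity in ATAD5-luciferase HEK293T cells measured by CellTiter-Fluor fluorescence, 30 min development at 37C.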
# % is set by controls: 0 for no effect and ±100 for the full control effect.
SMILES,"activity, negative = cytotoxicity",Potency
CCO[Si](CCCS)(OCC)OCC,10.6% (inactive),–
NS(=O)(=O)c1ccc(NC(=O)CCC(=O)O)cc1,-3.7% (inactive),–
O=C(/N=N/C(=O)OCc1ccccc1)OCc1ccccc1,8.26% (inactive),–
CC(S)C(=O)NCC(=O)O (stereo not drawn),11.2% (inactive),–
C#CC(C)N(C)C(=O)Nc1ccc(Cl)cc1 (stereo not drawn),5.58% (inactive),–
Nc1ccc([N+](=O)[O-])c(N)c1,–,47.3 µM (active)
CC(C)(C)NC(N)=O,16.8% (inactive),–
COC(=O)C1CC(=O)C(C(=O)OC)CC1=O (stereo not drawn),31.1% [at 8.08 µM] (inactive),–
Oc1cn2c(n1)Nc1ccc(Cl)c(Cl)c1C2,–,inactive
CC1=CCC(C(C)C)=CC1,6.54% (inactive),–
COCCOCCOCCOCCOCCO,12.7% (inactive),–
O=C1O[C@@H]2[C@@H](O)[C@H](O)O[C@@H]2[C@H]1O,–,inactive
CC(=O)c1sc(C)nc1C,26.7% (inactive),–

# Assay: qHTS assay for small molecule disruptors of the mitochondrial membrane potential - cell viability (AID 720634; calls by dose curve;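 note: human HepG2 liver cancer cells; nearly all actives have a fitted effect of over 20% in size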)
# Settings: HepG2 viability, ATP luminescence (CellTiter-Glo), 1 h; series mostly up to 83.2 µM; activity change, negative = cytotoxicity: at the top concentration
# Summary of the method: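 Cytotoxicity was quantified from ATP content by CellTiter-Glo luminescence in the same wells as the MMP dye read-out. HepG2 (2,000 cells/well) were plated overnight and exposed to compounds for 1 hr at 37 C.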
row,SMILES,"activity change, negative = cytotoxicity"
1,CC(N)C(=O)OC(C)(C)Cc1ccc(Cl)cc1 (stereo not drawn),-4.85% (inactive)
2,O=C(c1ccc(O)cc1)c1ccc(O)c(O)c1O,-5.98% [at 95.3 µM] (inactive)
3,CC(=O)Nc1ccc(S(=O)(=O)Nc2ccc([N+](=O)[O-])cc2)cc1,7.41% (inactive)

# Assay: qHTS assay for small molecule disruptors of the mitochondrial membrane potential (AID 720635); note: potency is the fitted concentration of half-maximal effect
# Settings: HepG2 mitochondrial membrane potential, Mito-MPS dye ratio; series mostly up to 83.2 µM; ratio activity, negative = MMP loss: at the top concentration
# Summary of the method: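 HepG2 cells (2,000/well) attached overnight at 37C, then took compound for 1 hr at 37C, 5% CO2. Mito-MPS dye was added for 30 min; fluorescence was read at 490/535 nm (monomers) and 540/590 nm (aggregates).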
SMILES,"ratio activity, negative = MMP loss",Potency
O=C(O)Cc1cn(-c2ccccc2)nc1-c1ccc(Cl)cc1,-18.9% (inactive),–
CCCCCCOC(=O)CC,6% (inactive),–
CC(C(=O)O)c1ccc2c(c1)CC(=O)c1ccccc1S2 (stereo not drawn),-17.7% (inactive),–
CC(=O)NCc1c(I)c(NC(C)=O)c(I)c(C(=O)O)c1I,-14.8% (inactive),–
CC(C)NCC(O)COc1ccc(COCCOC(C)C)cc1 (stereo not drawn),–,inactive
C[C@@H]1O[C@@H](O[C@@H]2[C@@H](O)[C@H](OCCc3ccc(O)c(O)c3)O[C@H](CO[C@@H]3O[C@H](CO)[C@@H](O)[C@H](O)[C@H]3O)[C@H]2OC(=O)/C=C/c2ccc(O)c(O)c2)[C@H](O)[C@H](O)[C@H]1O,-9.56% (inactive),–
CC(=O)/C=C/C1C(C)=CCC(C)C1(C)C (stereo not drawn),10.3% (inactive),–
C=C(C)C(=O)OCCNC(C)(C)C,26.3% (inactive),–
C=COCCOCCOCCOC=C,21.8% (inactive),–
CC(=O)CCCCn1c(=O)c2c(ncn2C)n(C)c1=O,-4.7% [at 39.1 µM] (inactive),–
FC(F)(F)c1ccccc1-n1ccnc1,8.15% (inactive),–
C=Cc1ccccn1,9.15% [at 95.3 µM] (inactive),–
NS(=O)(=O)c1ccc(NC(=O)CCC(=O)O)cc1,-25.5% (inactive),–
Oc1cn2c(n1)Nc1ccc(Cl)c(Cl)c1C2,8.02% (inactive),–
O=C(c1ccc(O)cc1)c1ccc(O)c(O)c1O,–,27.4 µM (active)
O=C1O[C@@H]2[C@@H](O)[C@H](O)O[C@@H]2[C@H]1O,4.34% (inactive),–
CC(=O)c1sc(C)nc1C,6.05% (inactive),–

# Assay: qHTS assay to test for compound auto fluorescence at 590 nm (red) in HepG2 cells (AID 720674)
# Settings: HepG2 autofluorescence, red 540/590 nm, 1 h; series mostly up to 91.3 µM; fluorescence, relative to Rose Bengal: at the top concentration
# Summary of the method: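 Rose Bengal sodium served as the red fluorophore standard. HepG2 monolayers (overnight attachment, MEM with 10% FBS) were exposed to test compounds for 1 hr at 37 C and read at Ex 540/Em 590 nm.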
SMILES,"fluorescence, relative to Rose Bengal",outcome
O=C(O)Cc1cn(-c2ccccc2)nc1-c1ccc(Cl)cc1,-0.64% [at 46 µM] (inactive),–
CCCCCCOC(=O)CC,0.437% (inactive),–
O=C(O)c1cc(Cl)cc([N+](=O)[O-])c1Cl,0.262% (inactive),–
Nc1nnc(-c2cccc(Cl)c2Cl)c(N)n1,0.44% [at 46 µM] (inactive),–
CC(C(=O)O)c1ccc2c(c1)CC(=O)c1ccccc1S2 (stereo not drawn),0.394% [at 46 µM] (inactive),–
COCCOC(=O)C1=C(C)NC(C)=C(C(=O)OC(C)C)C1c1cccc([N+](=O)[O-])c1 (stereo not drawn),0.0408% [at 46 µM] (inactive),–
COc1ccc(-c2cc(=O)c3c(O)cc(O[C@@H]4O[C@H](CO[C@@H]5O[C@@H](C)[C@H](O)[C@@H](O)[C@H]5O)[C@@H](O)[C@H](O)[C@H]4O)cc3o2)cc1O,0.121% [at 46 µM] (inactive),–
CC(=O)NCc1c(I)c(NC(C)=O)c(I)c(C(=O)O)c1I,0.385% [at 46 µM] (inactive),–
Cc1cccc(C)c1OCC(C)N (stereo not drawn),0.268% [at 46 µM] (inactive),–
CC(C)NCC(O)COc1ccc(COCCOC(C)C)cc1 (stereo not drawn),–,inactive
C[C@@H]1O[C@@H](O[C@@H]2[C@@H](O)[C@H](OCCc3ccc(O)c(O)c3)O[C@H](CO[C@@H]3O[C@H](CO)[C@@H](O)[C@H](O)[C@H]3O)[C@H]2OC(=O)/C=C/c2ccc(O)c(O)c2)[C@H](O)[C@H](O)[C@H]1O,0.0394% (inactive),–
CC(=O)/C=C/C1C(C)=CCC(C)C1(C)C (stereo not drawn),-0.253% (inactive),–
Brc1ccc(-c2ccccc2)cc1,0.142% (inactive),–
C=C(C)C(=O)OCCNC(C)(C)C,0.105% (inactive),–
C=COCCOCCOCCOC=C,0.0128% (inactive),–
CC(=O)CCCCn1c(=O)c2c(ncn2C)n(C)c1=O,0.0631% [at 18.6 µM] (inactive),–
FC(F)(F)c1ccccc1-n1ccnc1,0.131% [at 46 µM] (inactive),–
C=Cc1ccccn1,-0.25% (inactive),–

SMILES,"fluorescence, relative to Rose Bengal",outcome
CC(N)C(=O)OC(C)(C)Cc1ccc(Cl)cc1 (stereo not drawn),-0.618% [at 46 µM] (inactive),–
CCO[Si](CCCS)(OCC)OCC,-0.266% (inactive),–
NS(=O)(=O)c1ccc(NC(=O)CCC(=O)O)cc1,0.116% [at 46 µM] (inactive),–
O=C(/N=N/C(=O)OCc1ccccc1)OCc1ccccc1,-0.0797% (inactive),–
CC(S)C(=O)NCC(=O)O (stereo not drawn),-0.315% [at 46 µM] (inactive),–
C#CC(C)N(C)C(=O)Nc1ccc(Cl)cc1 (stereo not drawn),-0.135% (inactive),–
Nc1ccc([N+](=O)[O-])c(N)c1,-0.0085% (inactive),–
CC(C)(C)NC(N)=O,-0.0387% (inactive),–
COC(=O)C1CC(=O)C(C(=O)OC)CC1=O (stereo not drawn),0.406% [at 3.72 µM] (inactive),–
Oc1cn2c(n1)Nc1ccc(Cl)c(Cl)c1C2,–,inactive
CC1=CCC(C(C)C)=CC1,-0.0686% (inactive),–
COCCOCCOCCOCCOCCO,0.0659% (inactive),–
O=C(c1ccc(O)cc1)c1ccc(O)c(O)c1O,0.0834% (inactive),–
O=C1O[C@@H]2[C@@H](O)[C@H](O)O[C@@H]2[C@H]1O,–,inactive
CC(=O)c1sc(C)nc1C,-0.178% (inactive),–
CC(=O)Nc1ccc(S(=O)(=O)Nc2ccc([N+](=O)[O-])cc2)cc1,0.285% [at 46 µM] (inactive),–
CCOc1cc([N+](=O)[O-])c(OCC)cc1N1CCOCC1,0.0744% (inactive),–
